Reference: paper PMC4336329 (PLoS ONE, 2015)
The whole screen tested about 310,000 compounds, of which about 14,000 (4.5%) showed an effect of 50% or more. The effect is printed as a negative number. The full list was thinned out, with strong results kept by preference.

target: human ether-à-go-go-related gene (hERG) potassium channel (human, UniProt Q12809); assay: primary screen, population patch clamp on CHO cells stably expressing hERG; higher = less effect of the substance
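Further: peak tail current of the secondary pulse compared with the same well before compound.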

human ether-à-go-go-related gene (hERG) potassium channel, sequence (Q12809 whole entry, looked up): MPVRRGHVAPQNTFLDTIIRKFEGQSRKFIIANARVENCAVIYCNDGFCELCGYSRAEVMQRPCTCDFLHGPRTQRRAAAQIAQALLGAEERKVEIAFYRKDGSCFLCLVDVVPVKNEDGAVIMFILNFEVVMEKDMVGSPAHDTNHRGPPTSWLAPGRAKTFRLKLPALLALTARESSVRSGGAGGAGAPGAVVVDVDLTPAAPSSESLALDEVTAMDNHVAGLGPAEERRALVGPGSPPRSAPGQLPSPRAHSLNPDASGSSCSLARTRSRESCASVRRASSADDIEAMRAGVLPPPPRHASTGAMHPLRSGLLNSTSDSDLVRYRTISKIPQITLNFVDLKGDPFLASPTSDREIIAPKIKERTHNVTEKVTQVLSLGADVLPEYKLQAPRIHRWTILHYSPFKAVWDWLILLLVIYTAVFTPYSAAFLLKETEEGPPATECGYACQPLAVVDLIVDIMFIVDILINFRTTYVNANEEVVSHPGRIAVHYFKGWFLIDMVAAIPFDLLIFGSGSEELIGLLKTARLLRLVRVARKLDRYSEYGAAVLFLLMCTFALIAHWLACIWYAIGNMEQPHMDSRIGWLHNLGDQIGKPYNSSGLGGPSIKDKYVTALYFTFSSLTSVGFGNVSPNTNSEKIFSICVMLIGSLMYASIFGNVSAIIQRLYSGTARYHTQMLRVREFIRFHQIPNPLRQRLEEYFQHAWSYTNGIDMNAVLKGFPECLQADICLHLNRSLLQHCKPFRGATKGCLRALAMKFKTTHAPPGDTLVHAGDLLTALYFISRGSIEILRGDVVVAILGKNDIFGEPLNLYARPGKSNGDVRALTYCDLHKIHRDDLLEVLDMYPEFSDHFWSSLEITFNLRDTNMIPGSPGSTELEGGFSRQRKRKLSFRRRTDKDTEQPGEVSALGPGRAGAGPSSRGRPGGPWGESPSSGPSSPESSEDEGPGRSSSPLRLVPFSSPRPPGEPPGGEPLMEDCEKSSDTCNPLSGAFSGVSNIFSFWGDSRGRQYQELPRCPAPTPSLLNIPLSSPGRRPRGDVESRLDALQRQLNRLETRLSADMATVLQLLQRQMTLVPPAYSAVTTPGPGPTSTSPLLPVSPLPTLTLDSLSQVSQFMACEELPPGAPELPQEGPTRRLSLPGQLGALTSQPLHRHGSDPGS

| Compound | hERG current change (%, negative = inhibition) at 10uM |
| --- | --- |
| COc1ccc(/C=C(\C#N)C(=O)OCC(=O)Nc2ccc(C(C)(C)C)cc2)cc1 | 0.425% |
| CSCCC(=O)NC1CCCN(CCc2ccccc2)C1 (stereo not drawn) | -38.2% |
| COc1ccc2c(c1)C=C(C(=O)NCc1ccc(Cl)cc1)CO2 | -67% |
| Clc1ccc2c(c1)C(c1ccccc1Cl)=NCc1nnc(Br)n1-2.c1ccccc1 | -6.61% |
| COc1ccc(-c2csc(NC(C)c3nc4cc(C(=O)NCCCO)ccc4n3Cc3ccc(C)cc3)n2)cc1 (stereo not drawn) | 9.34% |
| COc1ccc(CN2C(=O)NC3(CCOc4ccccc43)C2=O)cc1F (stereo not drawn) | -13.4% |
| O=C(NCc1ccccc1Cl)c1ccc(CS(=O)Cc2ccc(Cl)cc2)o1 (stereo not drawn) | -46.9% |
| O=C(CSc1nnc(-c2cccnc2)n1-c1ccc(F)cc1)NCc1ccc2c(c1)OCO2 | -72.5% |
| CCN1CCC(O)(c2ccccc2)C(C(=O)c2ccccc2)C1 (stereo not drawn) | -7.58% |
| CCOC(=O)C1(Cc2ccccc2C)CCCN(Cc2ccc(NC(C)=O)cc2)C1 (stereo not drawn) | 11.5% |
| O=C(C(c1ccccc1)c1ccccc1)N1CCN(CCN2C(=O)c3cccc4cccc(c34)C2=O)CC1 | -4.74% |
| Cc1cn2c(N)c(/C=C3\C=Nc4ccccc43)c(=O)nc2s1 | 2.43% |
| Cc1cccc(N(CC(=O)NC2CCCC2)C(=O)c2csnn2)c1C | 19.5% |
| CC(C)n1c(=N)c(C(=O)NCCc2ccccc2)cc2c(=O)n3ccccc3nc21 | -75.1% |
| c1nc(NC2CCCCC2)c2[nH]cnc2n1 | -3.86% |
| COc1ccccc1C(=O)NCCC(=O)NCc1ccccn1 | -2.66% |
| Cc1ccccc1NC(=O)Cc1cn(C)c2ccccc12 | 15.1% |
| CC(C)CNC(=O)CC(=O)NN=C1CCCC1 | 19.5% |
| CCOC(=O)c1sc(NC(=O)CSc2nncn2C)nc1C | 9.68% |
| Cc1cc(C)cc(NC(=S)NC2CC3CCCC(C2)N3CC(C)C)c1 (stereo not drawn) | -7.32% |
| O=C(O)c1ccc(S(=O)(=O)N2CCCc3ccccc32)cc1 | 19.7% |
| Oc1ccccc1CN1CCCC(N2CCc3ccccc3C2)C1 (stereo not drawn) | -38.8% |

| Compound | hERG current change (%, negative = inhibition) at 10uM |
| --- | --- |
| N#CCCN1CCN(S(=O)(=O)c2ccc(S(=O)(=O)NC3CC3)cc2)CC1 | -1.76% |
| NC(=S)N/N=C/c1coc2ccc(F)cc2c1=O | 10.3% |
| CN1CCN(CC(=O)Nc2ccc(Cl)cc2Cl)CC1 | -69.4% |
| COc1ccccc1C(=O)NNC(=O)c1ccc(Br)o1 | 14% |
| CCc1ccccc1NC(=O)Cc1cn(C)c2ccccc12 | 3.59% |
| Cc1ccc(C2(O)CN(c3ccccc3C)C3=[N+]2CCS3)cc1.[Br-] (stereo not drawn) | -28.1% |
| Cn1c(-c2ccccc2)cnc1NCc1ccc(-c2ccccc2)cc1.O=C(O)C(=O)O | -10.4% |
| O=C(CCCN=C1NS(=O)(=O)c2ccccc21)OCc1cc([N+](=O)[O-])cc2c1OCOC2 | -14.7% |
| CN(Cc1nc(Cc2ccccc2F)no1)CC1(N2CCOCC2)CCCCC1 | -62.8% |
| CC(C)(CNC(=O)c1ccc(-c2ccccc2Cl)o1)N1CCOCC1 | -39.9% |
| C=CCOC(=O)/C(=C\c1cccc2ccccc12)NC(=O)c1ccccc1 | -9.44% |
| O=C(/C=C/c1ccccc1Cl)Nc1ccncc1 | -3.65% |
| O=C(NC(=S)N1CCN(c2ccc([N+](=O)[O-])cc2)CC1)c1ccco1 | -61.2% |
| C#CCOCCOCCOCCNc1nc(N2CCN(C(=O)CCCCCCCCCCNC(=O)Cn3cc(C[C@@H](C)O)nn3)CC2)nc(N2CCN(C(=O)CCCCCCCCCCNC(=O)[C@H](CCCN=C(N)N)n3cc(C[C@@H](C)CC)nn3)CC2)n1 | 3.82% |
| CCCCC[C@H]1CN(CCCC)C(=O)[C@@H]1CC(=O)NCc1ccccc1 | -73.5% |
| CCCCn1c(N)c(N(CCOC)C(=O)c2c(CC)noc2C)c(=O)[nH]c1=O | 19.9% |
| Cc1cc(-c2csc(N)n2)c(C)n1CCc1ccccc1.Cl | -12.4% |
| Cc1cn2c(=O)c(C(=O)N3CCN(c4ccccc4Cl)CC3)cnc2s1 | -62.8% |
| CC1CCC(N2CCN(C(=O)COc3ccccc3)CC2)CC1.O=C(O)C(=O)O (stereo not drawn) | -31.4% |
| C=CCN1CCN(C(=O)c2cc3c(s2)CCCC3)CC1 | -19.3% |
| CC(C)(C)N/C=C(\C#N)S(=O)(=O)c1ccc(Br)cc1 | -10.5% |
| C/C(=N\N1CCN(Cc2ccc(C)cc2)CC1)c1ccco1 | -67.6% |

| Compound | hERG current change (%, negative = inhibition) at 10uM |
| --- | --- |
| CCN(c1ccccc1)S(=O)(=O)c1ccc2ccccc2c1 | -3.29% |
| CC(NC(=O)c1ccccc1OC(F)F)c1ccc(-n2ccnc2)cc1 (stereo not drawn) | -55% |
| COC(=O)c1ccc(NC(=O)CCS(=O)(=O)c2ccc(Br)cc2)cc1 | 28.8% |
| O=C(C1CCCC1)N1CCN(S(=O)(=O)c2ccc(F)cc2)CC1 | 15.9% |
| C[C@@H]1NC(=O)c2cc([N+](=O)[O-])cc(I)c2NCCCC[C@@H](C(N)=O)NC(=O)[C@H](CCC(=O)O)NC1=O | -9.34% |
| Cc1cc(C(C)(C)C)ccc1OCC(=O)N/N=C\c1c(C)n(C)n(-c2ccccc2)c1=O | -66.3% |
| CC(C)OC(=O)CCc1nc2ccccc2[nH]c1=O | 10.1% |
| O=C(N/N=C/c1cccnc1)c1cccc(Br)c1 | 10.4% |
| CC1CC(C)CN(CCC(=O)Nc2ccc(Br)cc2)C1.Cl (stereo not drawn) | -53.5% |
| O=C(/C=C/Nc1ccc(S(=O)(=O)Nc2cnc3ccccc3n2)cc1)c1cccnc1 | -12.9% |
| O=C(NCS(=O)(=O)c1ccccc1)c1ccccc1 | -0.415% |
| Cc1ccc(-c2nc(NCc3ccco3)c3ccccc3n2)cc1 | 4.65% |
| CCOc1ccc2c(c1)ncn2Cc1ccccc1 | 8.33% |
| CCCCc1ccc(NC(=O)CSc2nnc(C)c(=O)n2N)cc1 | -23.9% |
| CS(=O)(=O)N1CCN(c2ccnc3cc(Cl)ccc23)CC1 | -78.6% |
| CCC1CCCCN1CC(=O)Nc1ccc2c(c1)OCCO2 (stereo not drawn) | 10.6% |
| COc1ccc(/C=C/C(=O)Nc2ccccc2C(F)(F)F)cc1OC | -4.62% |
| CN(Cc1nccn1C)C(=O)CC1C(=O)NCCN1Cc1ccc(F)cc1Cl (stereo not drawn) | -68.9% |
| O=c1c2ccccc2nc2n1C(CSCc1ccccc1)CS2 (stereo not drawn) | -37.1% |
| COc1ccc(OC)c(/C=N\NC(=O)c2ccc(COc3ccc(C)cc3[N+](=O)[O-])o2)c1 | 16.2% |
| CCOC(=O)C1=C(CN2CCCCCC2)NC(=O)NC1c1ccc2c(c1)OCO2 (stereo not drawn) | -48.2% |
| NS(=O)(=O)c1ccc(CCNC(=O)CCCCCNc2nc(=S)[nH]c3ccccc23)cc1 | 24.4% |

| Compound | hERG current change (%, negative = inhibition) at 10uM |
| --- | --- |
| CCn1c(N2CCN(C(=O)C34CC5CC(CC(C5)C3)C4)CC2)nc2ccccc21 | -37.9% |
| COc1ccc(CCNC(=O)CSCc2ccc([N+](=O)[O-])cc2)cc1OC | -37.5% |
| COc1ccc(N(CC(=O)NCCSCc2ccco2)S(=O)(=O)c2ccccc2)cc1 | -9.08% |
| COc1ccccc1N1CCN(C(=O)c2ccc(S(=O)(=O)N3CCCCC3)cc2)CC1 | -10.2% |
| Cn1c(=O)[nH]c(=O)c2c1nc(Br)n2CC(O)COc1ccccc1 (stereo not drawn) | -0.394% |
| CCNC(=O)c1c(NC(=O)c2cc(-c3cc(C)ccc3O)n[nH]2)sc2c1CCCC2 | 30.5% |
| CN(c1ccccc1)c1nc2ccsc2c(=O)s1 | 4.47% |
| CCSc1nnc(NC(=O)Cc2cc(OC)c(OC)c(OC)c2)s1 | 8.27% |
| COc1ccc(OC)c(Nc2nnc(C)c(=O)[nH]2)c1 | 6.27% |
| Cc1ccc(NC(=O)CN(C)C2CCCCC2)cc1Br.Cl | -28.8% |
| CCN(c1ccccc1)S(=O)(=O)c1ccc(OC)c(NC(=O)CCc2nc3ccccc3c(=O)[nH]2)c1 | -51.2% |
| CCOCCn1c(SCc2ccc(F)cc2)nc2c1c(=O)[nH]c(=O)n2C | -19.5% |
| COc1ccc(C(=O)NCC(=O)NCC(=O)OCC(=O)c2ccc(C)cc2)cc1 | 4.23% |
| O=C(C1CCN(C2CCN(C/C=C/c3ccccc3)CC2)CC1)N1CCOCC1 | -53.4% |
| Cc1cc(C)nc(-n2nc(C)cc2NC(=O)CN2CCCC(C)C2)n1 (stereo not drawn) | -56% |
| CC(C)(C)NC(=O)CN(C(=O)C1CSC(=O)C1)c1ccccc1F (stereo not drawn) | -0.923% |
| COc1ccc(C(=O)C2CCCN(C(=O)c3cc(C)on3)C2)cc1F (stereo not drawn) | -6.98% |
| COc1ccc(-c2nnc(SCC(=O)NCc3cccs3)n2C)cc1 | -1.49% |
| CN1CCN(C(=O)c2ccc3nc(-c4ccccc4)c(-c4ccccc4)nc3c2)CC1 | 6.03% |
| CN1CC2(C(=O)c3ccccc3)CN(C)CC(C(=O)c3ccccc3)(C1)C2 | -53% |
| CCOC(=O)N1CCN(C(=O)c2ccc3c(=O)n(Cc4ccc(Cl)cc4)c(=S)[nH]c3c2)CC1 | 4.36% |
